Test [1] addresses Rap guanine nucleotide exchange factor 3 (Homo sapiens) (UniProt O95398). Description: Confirmatory qHTS for antagonist of cAMP-regulated guanine nucleotide exchange factor 3 (EPAC1) (AID 1645880). Further: nearly all actives have a fitted effect of over 55% in size. Further: potency means the concentration at half of the fitted maximal effect. Summed up: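 Released BODIPY-GDP fluoresces less than Rap1-bound BODIPY-GDP; the signal is followed at 480/540 nm at 5-min intervals over 30 min, after 5 min at room temperature. Reactions contain 100 nM EPAC1, 250 nM RAP1B-BODIPY-GDP and 50 uM GDP; results are normalized to ATA and DMSO.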
A general note: qHTS replaces the single test concentration by a dilution series.

Test [2] shares this target. The test is described as follows: Confirmatory qHTS for agonist of cAMP-regulated guanine nucleotide exchange factor 3 (EPAC1) (AID 1645881). Further: nearly all actives have a fitted effect of over 75% in size. Further: potency means the concentration at half of the fitted maximal effect.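 On activation: EPAC1 catalysed release of BODIPY-GDP from Rap1B seen as fluorescence loss; 100% = effect of cAMP agonist control.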
The target in test [3] is Rap guanine nucleotide exchange factor 4 (Homo sapiens) (UniProt Q8WZA2). Description: Confirmatory qHTS for agonist of cAMP-regulated guanine nucleotide exchange factor 4 (EPAC2) (AID 1645884).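 Further: nucleotide exchange releases bodipy-GDP from Rap1 and this lowers its fluorescence; nearly all actives have a fitted effect of over 65% in size.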 Further: potency means the concentration at half of the fitted maximal effect. On activation: on the % scale 0 is the no-effect control and ±100 the full control effect.
Rap guanine nucleotide exchange factor 4 (Homo sapiens), sequence (Q8WZA2 whole entry, looked up): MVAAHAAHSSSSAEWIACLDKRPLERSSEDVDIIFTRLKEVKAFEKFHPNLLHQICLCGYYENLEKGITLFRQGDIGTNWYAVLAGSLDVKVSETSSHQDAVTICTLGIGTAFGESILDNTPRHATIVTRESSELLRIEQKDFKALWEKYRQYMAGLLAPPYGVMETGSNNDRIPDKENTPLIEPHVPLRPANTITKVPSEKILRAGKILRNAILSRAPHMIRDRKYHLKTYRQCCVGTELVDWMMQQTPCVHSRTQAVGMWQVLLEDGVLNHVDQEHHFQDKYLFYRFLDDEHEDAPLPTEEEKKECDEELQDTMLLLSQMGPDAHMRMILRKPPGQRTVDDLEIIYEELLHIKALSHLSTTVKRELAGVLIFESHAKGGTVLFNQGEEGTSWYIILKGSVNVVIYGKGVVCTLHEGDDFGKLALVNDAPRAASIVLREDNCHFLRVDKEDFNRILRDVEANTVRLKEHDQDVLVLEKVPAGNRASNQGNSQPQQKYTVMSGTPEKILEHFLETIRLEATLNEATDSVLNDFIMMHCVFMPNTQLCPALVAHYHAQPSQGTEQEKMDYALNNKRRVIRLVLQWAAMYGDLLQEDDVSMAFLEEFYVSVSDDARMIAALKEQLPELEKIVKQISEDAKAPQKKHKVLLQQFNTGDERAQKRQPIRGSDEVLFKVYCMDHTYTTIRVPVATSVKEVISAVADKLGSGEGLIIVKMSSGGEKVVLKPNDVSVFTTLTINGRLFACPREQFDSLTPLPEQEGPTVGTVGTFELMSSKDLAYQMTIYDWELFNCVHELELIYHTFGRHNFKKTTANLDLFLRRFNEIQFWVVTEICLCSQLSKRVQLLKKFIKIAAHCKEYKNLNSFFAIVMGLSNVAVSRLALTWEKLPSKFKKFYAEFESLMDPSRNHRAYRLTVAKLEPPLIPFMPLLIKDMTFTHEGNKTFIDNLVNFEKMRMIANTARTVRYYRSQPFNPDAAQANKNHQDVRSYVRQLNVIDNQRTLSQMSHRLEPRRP
For test [4] the target is unchanged. Description: Confirmatory qHTS for antagonist of cAMP-regulated guanine nucleotide exchange factor 4 (EPAC2) (AID 1645885). Further: nearly all actives have a fitted effect of over 25% in size. Further: potency means the concentration at half of the fitted maximal effect. On activity change, negative = inhibition: on the % scale 0 is the no-effect control and ±100 the full control effect.
Test [5] addresses Rap guanine nucleotide exchange factor 3 (Homo sapiens) (UniProt O95398). Description: Counterscreen qHTS for antagonist of cAMP-regulated guanine nucleotide exchange factor 3 (EPAC1) (AID 1645888). Further: % of control where 0% means no effect. The essentials: (§1)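 Measured: fluorescence of BODIPY-GDP bound to Rap1B, which falls as exchange proceeds. Conditions include 50 uM competing GDP, 5 and 30 min reads, and a later cAMP challenge for antagonist detection.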
In general terms: Counterscreens check selectivity or assay interference.

Test [6] has the same target. Description: Counterscreen qHTS for agonist of cAMP-regulated guanine nucleotide exchange factor 3 (EPAC1) (AID 1645889). Further: nearly all actives have a fitted effect of over 40% in size. Further: potency means the concentration at half of the fitted maximal effect. On activation: % of control where 0% means no effect. Summed up:
as §1

Inconclusive results are not listed. Values without a mark were called inactive. Active and inactive are the calls of the source. The call rests on the fitted dose curve; in most records, active means well fitted curve in the direction sought with a large enough effect; inconclusive means small, poorly fitted or top-dose-only effect, or another doubt; inactive means no such curve, though single readings can be large; an effect the other way counts as inactive or inconclusive.

Rap guanine nucleotide exchange factor 3 (Homo sapiens), sequence (O95398 whole entry, looked up): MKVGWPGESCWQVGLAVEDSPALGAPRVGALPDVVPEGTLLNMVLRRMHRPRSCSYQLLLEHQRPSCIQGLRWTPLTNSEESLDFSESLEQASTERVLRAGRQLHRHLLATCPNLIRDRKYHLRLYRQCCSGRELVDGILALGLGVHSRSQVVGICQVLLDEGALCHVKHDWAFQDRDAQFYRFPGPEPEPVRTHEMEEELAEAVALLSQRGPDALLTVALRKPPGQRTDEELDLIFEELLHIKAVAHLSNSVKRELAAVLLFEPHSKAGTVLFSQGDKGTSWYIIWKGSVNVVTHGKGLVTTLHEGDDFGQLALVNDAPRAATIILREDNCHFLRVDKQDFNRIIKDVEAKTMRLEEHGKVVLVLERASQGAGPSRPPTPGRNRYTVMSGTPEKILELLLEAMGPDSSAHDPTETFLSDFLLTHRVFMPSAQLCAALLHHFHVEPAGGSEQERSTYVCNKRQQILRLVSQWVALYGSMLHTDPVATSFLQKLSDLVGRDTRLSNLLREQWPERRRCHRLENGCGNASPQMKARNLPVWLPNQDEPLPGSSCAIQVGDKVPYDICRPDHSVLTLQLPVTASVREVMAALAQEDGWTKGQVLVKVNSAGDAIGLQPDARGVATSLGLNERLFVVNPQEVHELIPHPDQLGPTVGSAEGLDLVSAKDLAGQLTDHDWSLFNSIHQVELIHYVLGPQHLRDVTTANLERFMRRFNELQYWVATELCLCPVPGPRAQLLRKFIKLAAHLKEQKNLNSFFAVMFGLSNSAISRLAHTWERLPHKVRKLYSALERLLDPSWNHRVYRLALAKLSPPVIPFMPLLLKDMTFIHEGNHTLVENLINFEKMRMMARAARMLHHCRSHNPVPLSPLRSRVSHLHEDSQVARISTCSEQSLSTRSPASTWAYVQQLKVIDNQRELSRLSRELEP

On to `CC(=O)C1=C(O)C(=O)N(c2cccc(Br)c2)C1c1ccc(Br)cc1` (stereo unspecified), for which the Potency in test [1] is 37.9 µM (active). The Potency result in test [2], in test [3], in test [4], in test [5] and in test [6] was “inactive” throughout.

As for `COc1cc2ccccc2cc1C(=O)N1CC(C)CC(C)C1` (stereo unspecified), the Potency result in test [1], in test [2] and in test [4] was “inactive” each time. The activation in test [3] is 1.37% [at 17.1 µM, percent relative to cAMP agonist control]; in test [6], 27.4% [at 30.8 µM]. Further, in test [5], the activity change, negative = inhibition was 1.39% [at 30.8 µM].

Turning to `Cc1ccc(C(CCN(Cc2ccccc2)C(=O)c2ccco2)c2ccco2)cc1` (stereo unspecified), the Potency was 37.9 µM (active) in test [1] and 53.6 µM (active) in test [4]. Besides, the Potency entry in test [2], in test [3], in test [5] and in test [6] was “inactive” throughout.

Take `COc1ccc(C(=O)COC(=O)CCN2C(=O)C3CC=CCC3C2=O)c(OC)c1` (stereo unspecified): the Potency result in test [1], in test [2] and in test [4] was “inactive” each time. Besides, the activation was 1.05% [at 17.1 µM, percent relative to cAMP agonist control] in test [3] and -0.565% [at 30.8 µM] in test [6]. In test [5], the activity change, negative = inhibition was -27.6% [at 30.8 µM].

Regarding `Cn1c(=O)c2nc3ccc(NC(=O)C(F)(F)F)cc3nc2n(C)c1=O`, the Potency in test [1] is 84.9 µM (active). For the same compound, the Potency result in test [2], in test [3], in test [4], in test [5] and in test [6] was “inactive” throughout.

As for `Cc1nc(N)sc1C(=O)N1N=N1`, the Potency result in test [1], in test [2], in test [3], in test [4], in test [5] and in test [6] was “inactive” throughout.

`CC1(C(=O)NS(=O)(=O)c2cccc(F)c2)CCN1C(=O)C1(c2ccc(Cl)cc2)CCC1` (stereo unspecified): in test [1], the Potency was 19 µM (active). Moreover, the Potency result in test [2], in test [3], in test [4], in test [5] and in test [6] was “inactive” throughout.

`N#Cc1c(-c2ccccc2)nc(SCC(=O)N2c3ccccc3Sc3ccccc32)[nH]c1=O`: in test [1], the Potency is 19 µM (active). Also, the Potency result in test [2], in test [3], in test [4], in test [5] and in test [6] was “inactive” in each case.

On to `O=c1oc(-c2ccccc2)c(-c2ccccc2)c2ccccc12`, for which the Potency entry in test [1], in test [2], in test [3], in test [4], in test [5] and in test [6] was “inactive” throughout.

As for `CCC(=O)N1CCc2cc(OC)c(OC)cc2C1COc1ccccc1OC` (stereo unspecified), the Potency result in test [1], in test [2], in test [3], in test [4] and in test [5] was “inactive” throughout. For the same compound, the activation in test [6] was 4.46% [at 30.8 µM].

In the case of `COc1cccc(NC(=O)CN(C)C(=O)CNC(=O)c2ccc(Oc3ccccc3)cc2)c1`, the Potency entry in test [1], in test [2] and in test [4] was “inactive” each time. For the same compound, the activation in test [3] is 6.73% [at 17.1 µM, percent relative to cAMP agonist control]; in test [6] it was 29.7% [at 30.8 µM]. Moreover, the activity change, negative = inhibition in test [5] is -3.89% [at 30.8 µM].

On to `COc1cc(/C=C2\SC(=S)N(NS(=O)(=O)c3ccccc3)C2=O)ccc1O`, for which the Potency entry in test [1], in test [2], in test [3], in test [4], in test [5] and in test [6] was “inactive” each time.

On to `Cc1noc(NS(=O)(=O)c2ccc(NC(=O)CSc3nnc4c(n3)[nH]c3ccccc34)cc2)c1C`, for which the Potency in test [1] was 23.9 µM (active). Moreover, the Potency result in test [2], in test [3], in test [4], in test [5] and in test [6] was “inactive” each time.

Consider `CCN(CC)S(=O)(=O)c1cc(NC(=O)Cn2ncc(Cl)c(Cl)c2=O)ccc1C`, for which the Potency in test [1] is 39.8 µM (active). Further, the Potency entry in test [2] and in test [4] was “inactive” throughout. Further, the activation in test [3] was -11.9% [at 17.1 µM, percent relative to cAMP agonist control]; in test [6], 5.37% [at 30.8 µM]. Besides, the activity change, negative = inhibition in test [5] is -2.1% [at 30.8 µM].

`OCC[n+]1ccc(/C=C/c2c[nH]c3ccccc23)cc1`: the Potency result in test [1], in test [4] and in test [5] was “inactive” throughout. For the same compound, the Potency in test [2] was 56.2 µM (active); in test [3], 100 µM (active); in test [6] it was 56.2 µM (active).

As to `COc1ccc(N2CCN(C(=O)c3noc4c3CCCCC4)CC2)cc1`, the Potency entry in test [1], in test [2], in test [3], in test [4], in test [5] and in test [6] was “inactive” each time.

With `Cc1ccc(NC(=O)N2CCN(c3nnc(C)c4c(C)n(-c5ccc(Cl)cc5)nc34)CC2)c(C)c1`, the Potency entry in test [1], in test [2], in test [3], in test [4], in test [5] and in test [6] was “inactive” throughout.

On to `C=CC(=C)CC(NC)c1ccccc1` (stereo unspecified), for which the Potency result in test [1], in test [2], in test [3], in test [5] and in test [6] was “inactive” throughout. The Potency in test [4] was 84.9 µM (active).

As for `CCOc1cc(C(=O)Nc2ccc3c(c2)n(C)c(=O)c(=O)n3C)cc(OCC)c1OCC`, the Potency entry in test [1], in test [2], in test [3], in test [5] and in test [6] was “inactive” throughout. In addition, the outcome in test [4] was “inactive [at 12.7 µM]”.

For the compound `Cc1cc2oc(=O)c3c(c2cc1OC(=O)c1ccco1)CCCC3`, the Potency entry in test [1], in test [2], in test [3], in test [4], in test [5] and in test [6] was “inactive” in each case.

For `O=C(O)CCCCCN1C(=O)/C(=C/c2cn(-c3ccccc3)nc2-c2cccs2)SC1=S`, the Potency result in test [1] and in test [4] was “inactive” each time. Further, the Potency in test [2] was 79.4 µM (active); in test [6] it was 14.1 µM (active). Besides, the activation in test [3] was 17.7% [at 17.1 µM, percent relative to cAMP agonist control]. Further, in test [5], the activity change, negative = inhibition was 39% [at 30.8 µM].
